High-throughput results (PubChem)
Most compounds without a hit are left out; they make up all but 1.6% or so of the library.
KCNQ2 inh – rat KCNQ2 potassium channel inhibitors, primary screen, cell-based, CHO-K1, FluxOR thallium flux, B-score. AID 2156, 2009. 310,000 tested, 1.1% active. Potassium voltage-gated channel subfamily KQT member 2 (Rattus norvegicus), O88943. B-score at 10 µM. 20 min; hits give low values;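 active = fluorescence ratio B-score at most minus 3 library SDs, with starting brightness B-score within 2 library SDs, cut at about -5.5 in these data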
KCNQ2 enhance – potentiators of rat KCNQ2 potassium channel; Potassium voltage-gated channel subfamily KQT member 2 (Rattus norvegicus), O88943; CHO-K1 KCNQ2, FluxOR thallium flux fluorescence; hits give high values; B-score at 10 µM; 310,000 tested, 0.54% active; AID 2239, 2010;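 active = fluorescence ratio B-score at least 3 SD of library B-scores, with initial fluorescence B-score within 3 of them, cut at about 5.3 in these data; same plate scores as AID 2156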;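 note: B-score of peak minus minimum over baseline fluorescence ratio after K+ and Tl+ stimulus; positive B-score means potentiation of KCNQ2 with more thallium influx and brighter signal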
* marks the source's active call; other numbers are inactive results; i = inactive; · = no result given.

SMILES	KCNQ2 inh	KCNQ2 enhance
CCc1ccc(CNC(=O)C2CCN(S(=O)(=O)N3CCCC3)CC2)cc1	i	0.86
CN(Cc1nc(-c2ccc(Cl)cc2)no1)C(=O)CCN1C(=O)[C@H]2CC=CC[C@H]2C1=O	i	0.33
C=CCNCc1ccc(C(=O)NCCCCCCC)cc1[N+](=O)[O-]	i	1.4
COc1ccc(C(=O)NC(C)C2CC3CCC2C3)c(OC)c1 (centres undefined)	i	·
CN(C)c1ccc2c3c(ccc(N(C)C)c13)C(=O)OC2	i	0.04
CCc1ccc2[nH]c(O)c(N=NC3=NC(=O)CS3)c2c1	i	·
Cc1ccc(C)c2[nH]c(=O)c(CN(Cc3ccco3)C(=S)NCC3CCCO3)cc12 (centres undefined)	i	·
CCc1ccc2c(c1)c(N=NC1=NC(=O)CS1)c(O)n2C	i	5.8*
Cc1nc(N2CCN(c3ccccn3)CC2)c2c(C)c(C(=O)Nc3c(C)cc(Br)cc3C)sc2n1	-7.9*	-7.9
COc1ccc(C)cc1NC(=S)N1CCN(S(C)(=O)=O)CC1	i	1.8
COc1ccc(C(C(N)=O)c2ncc(C(F)(F)F)cc2Cl)cc1OC (centres undefined)	i	0.88
CCOc1cc(/C=N/NS(=O)(=O)c2ccccc2)ccc1OS(=O)(=O)c1ccc(C)cc1	i	·
CC12CCC(c3c(C(=O)Nc4nccs4)nn(-c4ccccc4)c31)C2(C)C (centres undefined)	-8.3*	-8.3
O=C(COc1ccccc1[N+](=O)[O-])NCCC1=CCCCC1	i	·
O=C(COC(=O)c1cccc(Br)c1)NCCc1ccccc1	-5.7*	-5.7
O=C(Cn1c(=O)cnc2ccccc21)N1CCN(S(=O)(=O)c2cccc([N+](=O)[O-])c2)CC1	i	·
Cc1c(Cl)cccc1NC(=O)CSc1ncnc2c1cnn2CCO	i	0.4
Cn1c(NCc2c[nH]c3ccccc23)nc2ccccc21	i	·
Cc1cccc(CC(=O)Nc2ccc(C(=O)N3CCOCC3)cc2)c1	i	0.65
COc1ccccc1OCC(=O)N/N=C/c1c(O)ccc2ccccc12	-6*	-6
Oc1c(Cl)cc(Cl)cc1/C=N/c1nc(-c2ccc(Cl)cc2)cs1	i	2.2
O=C(NCCOCc1ccccc1)C(c1ccccc1)c1ccccc1	i	·
N/C(=N\OC(=O)CC1CCCCC1)c1cccc([N+](=O)[O-])c1	i	10*
C/C(=N\Nc1nccnc1Cl)c1ccc(O)c(C)c1	i	0.01
CCOc1ccc(OCC(O)CNC2CCN(Cc3ccccc3)CC2)cc1 (centres undefined)	i	0.8
SMILES	KCNQ2 inh	KCNQ2 enhance
CC(C)CCN(C(=S)Nc1cccc(C(F)(F)F)c1)C(C)c1ccccn1 (centres undefined)	-6.1*	-6.1
O=C(C1=C[C@H](c2csc3ccccc23)C[C@H](OCc2ccc(CO)cc2)O1)N1CCCCCCC1	-5.6*	-5.6
COCCn1c(-c2ccco2)csc1=Nc1cccnc1	i	·
CC(C)C[C@H](NC(=O)OC(C)(C)C)c1nnc(SCc2ccccc2)o1	-6.9*	-6.9
Cc1cccn2c(=O)nc(SCC(=O)Nc3ccc4c(c3)OCCO4)nc12	i	·
CN(CCc1ccccc1)C(=O)c1cc(COc2cccc(C(F)(F)F)c2)on1	-5.5*	-5.5
Cc1sc2ncn(-n3c(C)ccc3C)c(=O)c2c1C	-5.7*	-5.7
CCc1ccc(OCC(=O)Nc2ccncc2)c(Br)c1	i	3.2
Cc1ccc(-n2nc3c(c2NC(=O)c2ccco2)CS(=O)C3)cc1 (centres undefined)	i	·
CC(=O)c1ccc(S(=O)(=O)N2CCN(C(=O)CN3C(=O)NC4(CCCC4)C3=O)CC2)cc1	i	·
COC(=O)c1ccc2c(=O)n(CCCCCC(=O)N3CCN(c4ccccc4)CC3)c(=O)[nH]c2c1	i	0.02
CCOCC(=O)Nc1c(C(=O)N2CCN(c3ncccn3)CC2)oc2ccccc12	i	0.31
COc1ccc([N+](=O)[O-])cc1/C=N/NC(=O)Cc1ccccc1	i	6*
COc1ccc(C(CC(=O)c2ccccc2)C2CCCCC2=O)cc1 (centres undefined)	-5.8*	-5.8
CCOC(=O)c1c(N2C(=O)Nc3ccccc3N2O)n[nH]c1-c1cccc(Cl)c1	i	10*
Cc1oc(-c2cccs2)nc1CN1CCN(Cc2ccc(F)c(F)c2)C(CCO)C1 (centres undefined)	i	1.4
CCCN(Cc1nnc(-c2ccccc2Cl)o1)C(=O)c1cc(S(=O)(=O)N2CCOCC2)ccc1F	i	·
Cc1cccc(N2CCN(C(=O)CCCCCn3c(=S)[nH]c4ccc(N5CCOCC5)cc4c3=O)CC2)c1C	i	·
CN(CCO)c1ccc(-c2n[nH]c(=O)c3ccccc23)cc1[N+](=O)[O-]	i	1.6
C=CCN(c1ccccc1OC)S(=O)(=O)c1cccc(C(=O)OCC(=O)c2c[nH]c3ccccc23)c1	i	6.7*
Cc1nn(C(C)(C)C)c(OC(=O)c2ccco2)c1Sc1ccccc1	-6.1*	-6.1
CN(C(=O)COC(=O)c1sc2ccccc2c1Cl)C1CCCCC1	i	·
COc1cc(-c2nnc(SCC(=O)NC3CCCC3)n2C)cc(OC)c1O	i	0.95
CCOC(=O)CCc1c(C)nc2c(c(C)nn2-c2ccc(C)cc2)c1C	i	0.53
CCOP(=O)(OCC)C(Nc1ccc(C(=O)O)cc1)c1ccccc1 (centres undefined)	i	0.79
SMILES	KCNQ2 inh	KCNQ2 enhance
COc1ccccc1NC(=O)c1ccc2c(c1)N(CC(=O)NC(C)(C)C)C(=O)C(C)(C)O2	i	·
CC(C)(C)C1CCC(=NNC(=O)C(=O)NCc2ccco2)CC1 (centres undefined)	i	·
Cc1ccc(NS(=O)(=O)c2ccc(-c3cnc(C4CC4)o3)cc2)cc1	i	·
CC(C)CC(=O)Nc1ccc(Nc2ccccc2)cc1	i	1.6
COc1ccccc1CNC(=O)c1ccccc1OCc1ccc(F)cc1	i	·
COc1ccc(C(CNC(=O)c2cccc(NS(=O)(=O)c3ccc(C)c(F)c3)c2)N2CCOCC2)cc1 (centres undefined)	i	·
CSc1ccc(NC(=O)Nc2ccc(C(=O)NCC(=O)O)cc2)cc1	i	0.62
CCOC(=O)c1c(C(=O)OCC)c(C)n(CCc2ccccc2)c1C	-5.8*	-5.8
CCC(C)Sc1cc(-c2nc3ccccn3c2NC2CCCCC2)ccc1OC (centres undefined)	i	0.01
COc1ccc(C2=NOC(C(=O)N3CCN(C(=O)c4ccco4)CC3)C2)cc1OC (centres undefined)	i	0.94
O=C(CN(c1ccc(Cl)cc1)S(=O)(=O)c1ccccc1)N1CCN(c2ccccc2)CC1	-7.4*	-7.4
Clc1cc(Cl)cc(CSc2nnc(-c3sccc3-n3cccc3)o2)c1	-5.9*	-5.9
CCc1ccc(OCC(=O)NNC(=O)c2cc(S(=O)(=O)N(C)C)ccc2N2CCCC2)cc1	i	0.12
C=CCNC(=S)Nc1sc2c(c1C(=O)OCC)CC(C)(CC)OC2 (centres undefined)	i	9.9*
